Measured values as given in PubChem BioAssay (Tox21).
Values joined by “and” are separate entries in the source; they are usually repeats but may differ in a detail not shown here. Identical values can stand only once. Results filed as inconclusive are left out. Entries that show only a call come without a potency. Active and inactive are the calls of the source. The call rests on the fitted dose curve; in most records, active means well fitted activation curve with a large enough effect in the repeat runs; inconclusive means weak or mixed curves; inactive means no such curve, though single readings can be large or run the other way.

assay: qHTS assay for small molecules that induce genotoxicity in human embryonic kidney cells expressing luciferase-tagged ATAD5 (AID 651632); conditions: HEK293T ATAD5-luciferase induction, 16 h; series mostly up to 83.3 µM; further: nearly all actives have a fitted effect of over 15% in size
Excerpt: U.S. Tox21 Program National Center for Advancing Translational Sciences [NCATS] NIH Chemical Genomics Center [NCGC] U.S. Environmental Protection Agency [EPA] National Institutes of Environmental Health Sciences [NIEHS] National Toxicology Program [NTP] U.S. Food and Drug Administration [FDA] Tox21 Assay Overview: As cancer cells divide rapidly and during every cell division they need to duplicate their genome by DNA replication. The failure to do so results in the cancer cell death. Based on this concept, many chemotherapeutic agents were developed but have limitations such as low efficacy and severe side effects etc. A new cell based assay was developed to find the compounds that effectively block DNA replication either by directly damaging DNA or by inhibiting other cellular mechanisms. Enhanced Level of Genome Instability Gene 1 (ELG1; human ATAD5) protein levels increase in response to various types of DNA damage. Using a luciferase reporter-gene tagged with ATAD5, a cell-based assay [developed by Kyungjae Myung, NHGRI, NIH] was used to measure the induction of ATAD5 in human embryonic kidney cells (HEK293T). So, increase in luciferase activity can be used to identify the compounds that cause genetic stress.
Tox21 Assay Protocol Summary: For genotoxicity screening, 2,000 cells in 5 uL/well were dispensed into white, solid-bottom 1536-well plates using a Multidrop Combi (Thermo Scientific) dispenser. Following transfer of 23 nL compound or DMSO vehicle by a pin tool, the plates were incubated 16 hr at 37C and 5% CO2. 5 ul Amplite (AAT Bioquest, Inc.) was then added to each plate and following 30 min incubation at room temperature, luciferase activity was quantified on a ViewLux CCD-based plate reader.
Potency means the concentration at half of the fitted maximal effect.

SMILES	Potency
Oc1ccc(-c2ccccc2)cc1	inactive
COP(=S)(OC)Oc1cc(Cl)c(Cl)cc1Cl	inactive
CCN(CC)C(=O)SCc1ccc(Cl)cc1	inactive
Nc1ccc(-c2ccccc2)cc1	inactive
OCC(O)CO	inactive
O=c1oc2ccccc2c(O)c1C(CC(O)c1ccc(-c2ccc(Br)cc2)cc1)c1ccccc1 (stereo not given)	inactive
CC(C)(c1cc(Cl)c(O)c(Cl)c1)c1cc(Cl)c(O)c(Cl)c1	inactive
CCCCC(CC)COC(=O)Cl (stereo not given)	inactive
Oc1cc(Cl)ccc1Oc1ccc(Cl)cc1Cl	inactive
Cc1c(COC(=O)[C@@H]2[C@H](/C=C(\Cl)C(F)(F)F)C2(C)C)cccc1-c1ccccc1	inactive
N#Cc1cc(Br)c(O)c(Br)c1	inactive
COP(=O)(OC)OC	inactive
CNC(=O)N(C)c1nnc(C(C)(C)C)s1	inactive
Cc1cc(C)cc(C)c1	inactive
CC(C)(OOC(C)(C)c1ccccc1)c1ccccc1	inactive
Nn1cnnc1	inactive
O=P(Oc1ccccc1)(Oc1ccccc1)Oc1ccccc1	inactive
c1nc[nH]n1	inactive
O=[N+]([O-])c1cccc2ccccc12	inactive
C#C[C@]1(O)CC[C@H]2[C@@H]3CCC4=CC(=O)CC[C@]4(C)[C@H]3CC[C@@]21C	inactive

SMILES	Potency
O=[N+]([O-])c1ccc(O)c([N+](=O)[O-])c1	inactive
CCC(C)(c1ccc(O)cc1)c1ccc(O)cc1	inactive
c1ccc(NNc2ccccc2)cc1	inactive
Cc1ccccc1[N+](=O)[O-]	inactive
Cc1ccc2c(c1N)C(=O)c1ccccc1C2=O	13.5 µM (active) and 9.69 µM (active)
C#CCOS(=O)OC1CCCCC1Oc1ccc(C(C)(C)C)cc1 (stereo not given)	inactive
CC(C)Oc1cc(-n2nc(C(C)(C)C)oc2=O)c(Cl)cc1Cl	inactive
CCCCN(CCCC)N=O	inactive
CCN(N=O)C(N)=O	inactive
CC(O)CCO (stereo not given)	inactive
CCOP(=S)(OCC)O/N=C(\C#N)c1ccccc1	inactive
CC1(C)C(C=C(Cl)Cl)C1C(=O)OC(C#N)c1cccc(Oc2ccccc2)c1 (stereo not given)	inactive
O=P(O)(O)CCCl	inactive
Cc1ccc(OP(=O)(Oc2ccc(C)cc2)Oc2ccc(C)cc2)cc1	inactive
c1ccc(P(c2ccccc2)c2ccccc2)cc1	inactive
CC(C)=CC1C(C(=O)OCc2coc(Cc3ccccc3)c2)C1(C)C (stereo not given)	inactive
O=C(NC(=O)c1c(F)cccc1F)Nc1ccc(Cl)cc1	inactive
Nc1ccc(Cl)c(Cl)c1	inactive
CCCCN(CC)c1c([N+](=O)[O-])cc(C(F)(F)F)cc1[N+](=O)[O-]	inactive
N[C@@H](Cc1ccc(N(CCCl)CCCl)cc1)C(=O)O	inactive
